This is one part of the list. Activity calls are given as the source filed them.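 How the source made its calls: active means activation of at least 7% in one or more replicates; inactive means the rest.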
Assay: activation of alpha-dystroglycan glycosylation – single concentration, Pro5-aDG cells, confirmation (AID 651671);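 further: cells exposed to compound for two days before detection; 0% = DMSO-treated Pro5 cells and 100% = DMSO-treated B10-LARGE cells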
Conditions: alpha-DG glycosylation, IIH6 AlphaLISA, stronger effect = higher value, screened at 10 µM (by protocol), scaled to LARGE-overexpressing B10 cells as 100%

| SMILES | activation |
| --- | --- |
| CN1CCN(S(=O)(=O)c2cccc(C(=O)Nc3sccc3C#N)c2)CC1 | 42% (active) |
| Cc1cc(C)c2[nH]c(=O)c(CN(Cc3ccccc3)C(=S)NCCCN(C)C)cc2c1 | 1.74% (inactive) |
| CCn1cc(CN2CCC(C(=O)Nc3cccc(-c4cccc(Cl)c4)c3)CC2)c(C)n1 | 9.24% (active) |
| COc1ccc(NC(=O)CSc2nnc(-c3ccccc3F)n2C2CC2)cc1S(N)(=O)=O | -0.758% (inactive) |
| CC(C)c1cc(Cn2c3ccccc3c(=O)n2C(C)Cn2cc(C3CC3)nn2)on1 (configuration not stated) | 0.475% (inactive) |
| O=C(c1ccc(N2CCCC2=O)cc1)N1CCN(c2ccc(C(F)(F)F)cc2[N+](=O)[O-])CC1 | 1.5% (inactive) |
| Cc1ccc(NC(=O)c2ccc(Oc3ncccn3)cc2)cc1 | -0.983% (inactive) |
| COc1ccccc1N1CCN(C(=O)c2cc(-c3ccc(Br)cc3)on2)CC1 | -0.683% (inactive) |
| CCc1ccccc1S(=O)(=O)Cc1ccc(C(=O)NCCc2ccccc2)o1 | -0.875% (inactive) |
| COc1ccccc1C1SCCN1C(=O)c1ccc([N+](=O)[O-])cc1 (configuration not stated) | -0.592% (inactive) |
| OC[C@@H]1CN(Cc2ccc(-c3ccccc3)cc2)C[C@H](n2cnc3c(NC4CCCC4)ncnc32)O1 | 4.21% (inactive) |
| Nc1scc[n+]1Cc1cccc2cccnc12 | -0.533% (inactive) |
| Cc1cccc(CN2CCC(CNC(=O)Nc3ccc(F)c(Cl)c3)CC2)c1 | 11% (active) |
| CCOc1ccccc1Nc1nnc(SCC(=O)NCC2CCCO2)s1 (configuration not stated) | 0.625% (inactive) |
| CN(C)CCCNC(=O)/C=C/c1ccc(OCc2c(F)cccc2Cl)cc1 | 8.53% (active) |
| CCOc1ccc(OCC(=O)Nc2c3c(nn2C(C)(C)C)CS(=O)(=O)C3)cc1 | 0.637% (inactive) |
| CC(C)OC(=O)CN1C(=O)C(=O)c2ccccc21 | 8.05% (active) |
| CC(=O)Oc1cccc(N2C(=O)C3CC=C(Cl)CC3C2=O)c1 (configuration not stated) | 0.562% (inactive) |
| CCCn1c(=N)n(CC(=O)c2ccc(Cl)c(Cl)c2)c2ccccc21 | 11% (active) |
| CCOC(=O)C1(CCOC)CCN(Cc2cc3ccccc3s2)CC1 | -0.438% (inactive) |
| COc1cc(CNCCN(C)C)ccc1OCc1c(F)cccc1Cl | 6.71% (active) |
| CC(C)C(=O)NCC(c1cccs1)S(=O)(=O)c1ccc(F)cc1 (configuration not stated) | 0.3% (inactive) |
| O=c1ccc2cc(S(=O)(=O)N3CCN(c4ccccc4)CC3)ccc2o1 | -0.742% (inactive) |
| Cc1ccc(NC(=O)CN(C)CC(=O)Nc2cccc(F)c2)cc1[N+](=O)[O-] | 1.48% (inactive) |
| COc1cccc(C(=O)Nc2nnc(S(=O)(=O)N3CCCCC3)s2)c1 | -0.562% (inactive) |
| CN(Cc1ccccc1)CC(O)COc1ccc(CNCc2cc3ccccc3s2)cc1 (configuration not stated) | 0.15% (inactive) |
| O=C(NC(c1ccc(-c2ccccc2)cc1)c1cnccn1)C1CCN(CCOc2ccc(Cl)cc2Cl)CC1 (configuration not stated) | 3.11% (inactive) |

— PubChem BioAssay AID651671 (Sanford-Burnham Center for Chemical Genomics, 2012)
